ClpP mod: qHTS Assay for Activators of ClpP | ATP-dependent Clp protease proteolytic subunit (Bacillus subtilis (strain 168)), P80244 | purified B. subtilis ClpP, FRET peptide cleavage, 20 min | Potency, µM (highest dose often 57.5 µM) | 340,000 compounds, 1.9% hits | AID 651965, 2013; active = well fitted falling curve with a large enough effect; inconclusive = small, poorly fitted or top-dose-only effect; inactive = no such curve, though single readings can be large or run the other way; also: the source files actives as falling curves though it sought activators and does not explain the sign; nearly all actives have a fitted effect of over 65% in size
Target sequence (P80244 whole entry, looked up): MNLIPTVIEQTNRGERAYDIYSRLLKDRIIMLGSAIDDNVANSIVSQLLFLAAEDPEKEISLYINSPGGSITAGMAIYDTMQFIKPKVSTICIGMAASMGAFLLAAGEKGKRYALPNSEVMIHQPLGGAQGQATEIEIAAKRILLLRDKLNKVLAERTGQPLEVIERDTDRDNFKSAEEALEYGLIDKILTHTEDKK
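FRET quenching reversal measured ClpP activation: 10 microg/mL B. subtilis ClpP at pH 8 with the FRET-FV decapeptide, read at 430 nm after 320 nm excitation. The 20-min minus 0-min signal was scaled between DMSO/no-enzyme wells and ADEP (5.8 microM final).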
GLP-1R inv ag: qHTS of GLP-1 Receptor Inverse Agonists (Inhibition Mode). Glucagon-like peptide 1 receptor (Homo sapiens), P43220. HEK293 GLP-1R CRE-luciferase, luminescence, 24 h; GLP-1R form is constitutively active. Potency, µM (titrated, usually from 38.3 µM), most hits filed as inhibitors. 410,000 compounds, 1.6% hits; also: nearly all actives have a fitted effect of over 55% in size
Target sequence (P43220 whole entry, looked up): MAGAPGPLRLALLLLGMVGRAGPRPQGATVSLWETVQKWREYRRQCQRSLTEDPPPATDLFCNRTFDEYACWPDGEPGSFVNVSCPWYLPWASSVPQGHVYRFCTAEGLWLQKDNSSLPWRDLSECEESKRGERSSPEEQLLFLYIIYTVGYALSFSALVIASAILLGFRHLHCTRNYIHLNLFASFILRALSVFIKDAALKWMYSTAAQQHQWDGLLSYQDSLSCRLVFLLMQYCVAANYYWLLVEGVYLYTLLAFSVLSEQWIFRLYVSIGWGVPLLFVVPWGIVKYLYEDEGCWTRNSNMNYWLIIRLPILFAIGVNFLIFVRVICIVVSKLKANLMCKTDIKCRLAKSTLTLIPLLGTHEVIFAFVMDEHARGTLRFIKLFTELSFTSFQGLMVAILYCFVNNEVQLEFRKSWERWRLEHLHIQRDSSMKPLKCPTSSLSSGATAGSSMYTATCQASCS
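Luminescence readout: a drop in cAMP-driven luciferase signal flags inverse agonism at a constitutively active GLP-1R stably expressed in HEK293. Compound exposure lasted 24 hr at 37 deg C, 5% CO2.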
GLP1R ag: qHTS of GLP-1 Receptor Agonists; Glucagon-like peptide 1 receptor (Homo sapiens), P43220; HEK293 GLP-1R CRE-luciferase, luminescence, 4-6 h; cells express a hypersensitive GLP-1R form; Potency, µM (highest dose often 45.6 µM), usual class: activators; 380,000 compounds, 0.007% hits
HEK293 tox: qHTS of GLP-1 Receptor Inverse Agonists: Cytotox Screen; HEK293 cAMP-luciferase reporter cells, luminescence, 24 h; Potency, µM (top dose mostly 38.3 µM), actives largely listed as inhibitors; 410,000 compounds, 0.13% hits;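 also: loss of luciferase light is scored as toxicity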
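MLSMR compounds, 24 hr on cells at 37 deg C/5% CO2; luminescence after luciferase reagent (12 min RT). Inhibition counted as the undesired cytotoxic outcome.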
A number is an active result; n = inactive; u = inconclusive; x = not tested or not shown. In the library only some 3.2% were active in any assay of this set; here they are far more common. Unless noted, calls follow the shape of the dose curve; as a rule, active = well fitted curve in the direction sought with a large enough effect; inconclusive = small, poorly fitted or top-dose-only effect, or another doubt; inactive = no such curve, though single readings can be large; an effect the other way counts as inactive or inconclusive.

SMILES | ClpP mod | GLP-1R inv ag | GLP1R ag | HEK293 tox
C=CCn1c(=NC(=O)c2ccc(S(=O)(=O)N3CCc4ccccc4C3)cc2)sc2cc(S(N)(=O)=O)ccc21 | n | u | n | u
Cc1cccc(NC(=S)NC(C)CCc2ccccc2)c1 (centres undefined) | n | u | n | u
Nc1ccc2c(c1)C(=O)N(CCCCCC(=O)O)C2 | 15.8µM | n | n | n
Cc1cnc(-c2nnc(N(C)C(=O)C3CCCO3)s2)cn1 (centres undefined) | 28.2µM | n | n | n
COc1ccc(S(=O)(=O)Nc2cc(Cl)ccc2OC)cc1 | n | 1.41µM | n | n
O=C(NCc1ccc2c(c1)OCO2)c1ccc2c(c1)N(Cc1ccc(F)cc1)C(=O)c1ccccc1S2=O (centres undefined) | n | n | n | n
CCN(CC)C(=O)C1CCCc2c1[nH]c1ccc(Cl)cc21 (centres undefined) | n | 4.5µM | n | n
CC(=O)c1ccc(OCc2cc(C(=O)N(C)Cc3nc4c(C)cccc4[nH]3)no2)cc1 | n | n | n | n
COC(=O)c1cc2oc(C)cc2n1Cc1ccccc1Cl | n | u | x | n
CC(C)CN1C(=O)CSCC1(C)C(=O)NCc1ccccc1 (centres undefined) | n | n | x | n
COc1cc(NC(=O)c2noc3c2CCc2ccccc2-3)cc(OC)c1OC | n | u | x | n
COc1ccc(-c2n[nH]c(=S)o2)c(OC)c1 | 25µM | n | n | n
COc1cc2c(cc1NCc1ccc3c(c1)OCO3)oc1ccccc12 | 25.1µM | n | n | n
Cc1c(C)n(Cc2ccccc2)c2ccc(C(=O)NCc3ccc(OC(C)C)cc3)cc12 | 18µM | u | x | n
COc1ccc(NC(=O)N2CCC(CN3CCCC3)CC2)c(OC)c1 | n | n | x | n
CCOC(=O)C1CCCN(C(=O)c2ccc3c(c2)N(Cc2ccccc2F)C(=O)c2ccccc2S3=O)C1 (centres undefined) | n | n | n | n
COC(=O)c1cc2oc3ccccc3c2n1CC(=O)N1CCCc2ccccc21 | 8.9µM | n | n | n
CC(C)(C)c1ccc(Cn2cnc(-c3ccc([N+](=O)[O-])cc3)c2)cc1 | 10µM | u | n | u
Cc1cc(C)cc(N2C(=O)CS(=O)(=O)C23C(=O)N(Cc2ccc(F)cc2)c2ccc(C)cc23)c1 (centres undefined) | n | n | n | n
Cc1c(C#N)c(NC(=O)CCl)n(Cc2ccccc2)c1C | x | u | n | u
COc1ccc(NC(=O)COC(=O)c2c3c(nc4ccccc24)CCCC3)cc1Cl | n | 3.55µM | n | u
CC(C)Cn1c(-c2ccc(Br)cc2)c[nH]c1=S | x | 10µM | n | u
CC(CC(=O)Nc1cccc(Cl)c1)c1ccccc1 (centres undefined) | 14µM | u | n | n
Cc1ccc(S(=O)(=O)N2CCN(c3ccc(C(=O)N4CCOCC4)cc3[N+](=O)[O-])CC2)cc1 | 28µM | n | n | n
CC1CCCCN1C(=O)CSc1c2c(nc3cc(Cl)ccc13)CCCC2 (centres undefined) | n | n | x | n
SMILES | ClpP mod | GLP-1R inv ag | GLP1R ag | HEK293 tox
CCN1CCc2c(C#N)c(N3CCOCC3)nc(NCc3ccccc3)c2C1 | n | n | n | n
CCc1sc(C(=O)NC2CCN(C)CC2)cc1Br | n | 10µM | n | n
COc1ccc(-c2nn(-c3ccc(F)cc3)c3c2cnc2ccc(F)cc23)cc1OC | n | n | n | n
CCCCCN1C(C(=O)c2ccccc2)=C(NC(=O)c2ccc(OC)cc2)c2ccccc2S1(=O)=O | n | n | x | n
COc1ccc(-c2csc3ncnc(Nc4cccc(F)c4)c23)cc1 | n | n | x | n
Cc1cccc(NC(=O)c2oc3c(c2C)-c2[nH]ncc2CC3)c1C | n | n | x | n
COc1ccc(-c2nc(NC(=O)CSc3nnc(C)s3)ns2)cc1 | 17.8µM | n | n | n
COc1cccc(CNC(=O)C(=O)NCC(c2cccs2)S(=O)(=O)c2cccs2)c1 (centres undefined) | n | n | x | n
O=C(Nc1ccc2snnc2c1)Nc1cccc2ccccc12 | n | 10µM | n | u
Cc1ccc2[nH]c(=O)c3cc(C(=O)N4CCN(c5ccccc5F)CC4)sc3c2c1 | n | n | n | n
O=C(Nc1ccc2nc(SCC(=O)N3CCCc4ccccc43)sc2c1)c1cccc(Cl)c1 | 14µM | u | x | n
Cc1cc(C)cc(NC(=S)Nc2ccccn2)c1 | n | u | n | u
COC(=O)c1cc2ccsc2n1CC(=O)N1CCCc2ccccc21 | n | u | n | u
COc1ccc(C(=O)OCCc2sc[n+](CC(=O)c3ccccc3)c2C)cc1 | x | n | n | n
COC(=O)C1=CN(C2CC2)C=C(C(=O)OC)C1c1ccc(C(=O)OC)cc1 | 31.6µM | n | n | n
CN(c1ccc(Cl)cc1)c1cc2c(c3c1ccn3C)C1CCC2C1 (centres undefined) | n | u | n | n
Cc1ccc(OCC(=O)Nc2ccc3c(c2)nc(CCN2CCCC2)n3C)cc1 | n | n | n | n
O=C(CNC(=O)C1CCCCC1)OCc1cc(=O)oc2ccc3ccccc3c12 | 25µM | n | n | n
O=C(NC1CC(=O)N(c2cccc(F)c2)C1)c1ccc(S(=O)(=O)N2CCOCC2)cc1 (centres undefined) | n | n | x | n
CCc1ccc(Sc2cc(C(=O)NCc3ccccc3OC)c3ccccc3n2)cc1 | u | u | n | n
COCCn1nnnc1CN(Cc1ccco1)Cc1cc2cc3c(cc2[nH]c1=O)OCO3 | 28µM | n | n | n
CN(c1cccc(F)c1)c1cc2c(c3c1ccn3C)C1CCC2C1 (centres undefined) | 8.91µM | n | n | n
O=C(CSc1nc(C2CC2)nc2ccccc12)N1c2ccccc2Sc2ccccc21 | 13µM | n | n | n
Cc1cc(C(=O)COC(=O)c2ccc(O)cc2)c(C)n1-c1ccccc1F | x | 10µM | n | n
Cn1c(=O)n(Cc2ccccc2)c(=O)c2c1nc(NCC1CCCO1)n2Cc1ccccc1 (centres undefined) | n | 4µM | n | u
SMILES | ClpP mod | GLP-1R inv ag | GLP1R ag | HEK293 tox
O=C(CCNS(=O)(=O)c1ccc(OC(F)(F)F)cc1)Nc1cccc(S(=O)(=O)N2CCCC2)c1 | n | 10µM | n | n
COc1ccc(-c2ccc(=O)n(CC(=O)Nc3ccc(C)cc3C)n2)cc1 | u | n | x | n
CNC(=O)C[C@@H](N)C(=O)N[C@@H](C(=O)N[C@@H]1C(=O)N2[C@@H]1SC(C)(C)[C@@H]2C(=O)O)c1ccc(O)cc1 | x | x | n | x
O=C(COC(=O)c1ccccc1Cc1ccccc1)Nc1ccc(SC(F)F)cc1 | n | u | n | u
COc1ccc(CC(=O)NC2CC(=O)N(c3cccc(F)c3)C2)cc1 (centres undefined) | n | n | x | n
O=C(CC1SC(N2CCCCC2)=NC1=O)Nc1ccc(C(=O)NCc2ccccc2)cc1 (centres undefined) | n | n | n | n
Cc1ccc(N2CCN(C(=O)c3cnc(N4CCCCC4)c4ccccc34)CC2)c(C)c1 | 35µM | u | x | n

Bioassay records as filed in PubChem BioAssay.
